Results: PubChem BioAssay (NCI)
The panel holds about 79,000 compounds, 15% with a hit somewhere; the sample as a whole holds those more often. The source made the active and inactive calls. Cut-off read from the data, not from the text of the source: active = growth inhibition above about 70%; inactive = the rest.

How the values were obtained:
[1] = NCI Yeast Anticancer Drug Screen. Data for the rad50 strain (AID 155);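 note: 0% = growth of vehicle-only cultures of the same strain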; settings: S. cerevisiae rad50 strain growth inhibition; at 50.0 µM; hits give high values
Outline: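 Inhibition values express reduced yeast growth in compound-treated cultures relative to vehicle-treated controls.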

[2] = NCI Yeast Anticancer Drug Screen. Data for the mec2-1 strain (AID 157); settings: S. cerevisiae mec2-1 strain, at 50.0 µM, hits give high values
Outline: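 Compounds were applied to mec2-1 yeast cells. Their growth was then compared with that of vehicle-treated cultures to give growth inhibition.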

[3] = NCI Yeast Anticancer Drug Screen. Data for the sgs1 mgt1 strain (AID 161);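 note: 0% = growth of cultures given vehicle only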; settings: S. cerevisiae sgs1 mgt1 strain, at 50.0 µM, hits give high values
Outline: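 Percent growth inhibition was derived by comparing compound-exposed mutant yeast with vehicle-exposed cultures. The strain carries alterations in DNA damage repair.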

[4] = NCI Yeast Anticancer Drug Screen. Data for the cln2 rad14 strain (AID 165);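 note: 0% = growth equal to vehicle treated cultures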; settings: S. cerevisiae cln2 rad14 strain, at 50.0 µM, hits give high values
Outline: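 Strain: cln2 rad14 yeast, altered in cell cycle control and DNA damage repair. Read-out: growth inhibition vs vehicle.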

[5] = NCI Yeast Anticancer Drug Screen. Data for the bub3 strain (AID 167); settings: S. cerevisiae bub3 mutant strain, at 50.0 µM, hits give high values
Outline: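 Steps: expose the mutant yeast strain to compound; grow alongside vehicle-treated cultures; measure growth; express inhibition against the vehicle cultures.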

[6] = NCI Yeast Anticancer Drug Screen. Data for the mlh1 rad18 strain (AID 175); settings: S. cerevisiae mlh1 rad18 strain growth inhibition; at 50.0 µM; hits give high values
Outline: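 A repair-deficient yeast strain is exposed to test compound, and growth is scored relative to vehicle-treated controls.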

Measured: growth inhibition

COc1ccc2oc3c(C)cc4c(OC)nnc(OC)c4c3c2c1
inactive: [1] -43.8% | [2] -52.9% | [3] -13.4% | [4] -18.1% | [5] -5.35% | [6] -12.8%

CC1(C)C(=O)N=C(N)N1C(=O)OCc1ccccc1
inactive: [1] -11.9% | [2] -4.45% | [3] -6.6% | [4] 13.8% | [5] -10% | [6] -17.5%

O=C(O)CCCCC(=O)c1cc(O)ccc1O
inactive: [1] 15.3% | [2] 10.1% | [3] 2.55% | [4] -53.3% | [5] -15.3% | [6] -3.45%

O=C(O)CS(=O)(=O)CC(=O)O
inactive: [1] -10.3% | [2] -11.4% | [3] -10.2% | [4] -6.65% | [5] -23.4% | [6] -12.1%

CCCOC1OC(CS(=O)(=O)O)C(OC(C)=O)C(OC(C)=O)C1OC(C)=O (stereo not drawn)
inactive: [1] 3.25% | [2] 3.1% | [3] 8.4% | [4] 18% | [5] 2.4% | [6] 5.95%

O=C(O)/C(=C/c1ccc([N+](=O)[O-])cc1)c1ccc([N+](=O)[O-])cc1
inactive: [1] 6.9% | [2] -4% | [3] 2.05% | [4] -35.4% | [5] -1.7% | [6] 1.55%

CCOC(=O)N1C(=O)c2ccccc2C1=O
inactive: [1] -7.35% | [2] -13.2% | [3] -16.8% | [4] -8.75% | [5] -13.3% | [6] -9.25%

Cc1nc(N)c(-c2ccccc2)s1
inactive: [1] 18.1% | [2] -15.9% | [3] 7.2% | [4] -11.2% | [5] -7.85% | [6] 11.9%

CC(O)C(N=Cc1nc(-c2ccccc2)oc1O)C(=O)O (stereo not drawn)
inactive: [1] -3.25% | [2] -6.55% | [3] 0% | [4] 1.2% | [5] -0.15% | [6] 7.05%

CC[N+](CC)=c1ccc2nc3c(cc(Nc4ccccc4)c4ccccc43)oc-2c1.[Cl][Zn][Cl]
inactive: [1] 18.4% | [2] 1.4% | [3] 22.2% | [4] 20.9% | [5] -0.55% | [6] 15.4%

O=C(NCCS(=O)(=O)N1C(=O)C2CCCN2C(=O)[C@@H]1Cc1ccccc1)OCc1ccccc1 (stereo partly drawn)
inactive: [1] -4.35% | [2] -0.55% | [3] -4.35% | [4] 19.4% | [5] 5.8% | [6] 26.1%

C[C@@H]1CN(c2ccccc2)C[C@H](C)OS(=O)O1 (stereo partly drawn)
inactive: [1] 2.65% | [2] -1.95% | [3] -12.8% | [4] -16.6% | [5] -6.95% | [6] -0.7%

CNC(=S)NNC1=NCCCCN1
inactive: [1] -41.2% | [2] -20% | [3] -16.1% | [4] 3.9% | [5] 2.1% | [6] -16.1%

COc1cc(NC(C)CNC(C)C)c2ncccc2c1 (stereo not drawn)
inactive: [1] -15.7% | [2] -4.85% | [3] -2.1% | [4] -34% | [5] 7% | [6] 2.1%

COc1cc(-c2ccc(NC(=O)N3CC3)c(OC)c2)ccc1NC(=O)N1CC1
inactive: [1] 8.8% | [2] -2.5% | [3] 8.3% | [4] 19.4% | [5] -0.4% | [6] 10.7%

Oc1cc(O)c2c(c1)O[C@@H](c1ccc(O)c(O)c1)[C@H](O)C2
inactive: [1] 5.75% | [2] -37.4% | [3] 0.2% | [4] 6.15% | [5] -12.7% | [6] 7.55%

CCCCc1c2c([n+]([O-])c3c1CCCC3)CCCC2
inactive: [1] 29.4% | [2] 30.3% | [3] 54.1% | [4] -11.2% | [5] 17.2% | [6] 20.1%

C/C(=N\NC(=O)CC(=O)N(C(=O)c1ccc(Cl)cc1)c1ccc(C)cc1)c1ccccc1O
inactive: [1] -2.05% | [2] -26% | [3] -10.2% | [4] 5.9% | [5] -1.3% | [6] -29.6%

Cn1ncc2c(NN)nc(Cl)nc21
inactive: [1] 8.6% | [2] -18.7% | [3] -4.55% | [4] -18.4% | [5] -14.8% | [6] 7%

O=C(O)/C=C/C=C/c1ccc(Cl)cc1
inactive: [1] 7.25% | [2] 23.4% | [3] 4.3% | [4] -14% | [5] 10.4% | [6] -1.95%

CC1=NN(C(=O)Cc2ccccc2)C(=O)/C1=C\c1ccco1
inactive: [1] -37.9% | [2] -37.4% | [3] -47.9% | [4] -13.8% | [5] -25.9% | [6] -55.9%

COC(=O)C1=C(NC(=O)Nc2ccc(OC)cc2)OC(C)(C)C1c1ccc(Cl)cc1 (stereo not drawn)
inactive: [1] 25.9% | [2] 41.7% | [3] 30.4% | [4] 3.75% | [5] 24.1% | [6] 43.4%

FC(F)/C=C\c1ccccc1
inactive: [1] 8.85% | [2] -4.55% | [3] -10.4% | [4] -19.8% | [5] -16.9% | [6] 6.9%

CCCC(=O)c1cc(-c2cc(C(=O)CCC)nc(N)n2)nc(N)n1
inactive: [1] 3.65% | [2] -3.4% | [3] 3.1% | [4] -15.9% | [5] -7.1% | [6] -0.4%

O=C1CCCC(=O)C1=Cc1c[nH]c2ccccc12
inactive: [1] 4.3% | [2] 2% | [3] -4.35% | [4] -43% | [5] -16.1% | [6] 15.1%

CC1=Nn2c(nnc2-c2ccc(Cl)cc2)NC(C)(C)C1
inactive: [1] 25.2% | [2] 5.55% | [3] 7.65% | [4] 7.95% | [5] 39.1% | [6] 26.3%

Cc1nc(C(N)=S)sc1C(=O)CC(=O)C(=O)Nc1cccc(Cl)c1C
inactive: [1] 1.2% | [2] -2.4% | [3] -10.2% | [4] -6.65% | [5] -0.4% | [6] -53.4%

COc1ccc(CCn2cnc3ccccc32)cc1
inactive: [1] -44.1% | [2] -34.6% | [3] -34.5% | [4] -4.05% | [5] -11.4% | [6] -18.9%

COc1cc(OC)c([N+](=O)[O-])cc1/C=C/C(=O)O
inactive: [1] -5.25% | [2] -3.35% | [3] 8% | [4] 6.15% | [5] 9.95% | [6] 4.05%

O=C(NC(=O)C1(C(=O)O)CCCC1)Nc1ccccc1
inactive: [1] 7.95% | [2] -7.05% | [3] 6.4% | [4] -39.1% | [5] 27.4% | [6] -9.15%

O=C1OC(=O)C(=C(c2ccccc2)c2ccccc2)C1=C(c1ccccc1)c1ccccc1
inactive: [1] 51.8% | [2] 64.1% | [3] 48.4% | [4] 43.5% | [5] 53.1%
active: [6] 76.8%

O=S(=O)(NC/C=C/c1ccccc1)c1ccccc1
inactive: [1] -6.95% | [2] 16.7% | [3] -0.45% | [4] 26.9% | [5] 4.65% | [6] -39.9%

CN(N=O)C(=O)NCc1ccc(Cl)cc1
inactive: [1] -0.1% | [2] 15.8% | [3] 17.6% | [4] 12.4% | [5] 8.05% | [6] 1.15%

CC(C)(C)CNCCCBr
inactive: [1] -19.9% | [2] -4.8% | [3] -9.05% | [4] -13.3% | [5] 30.8% | [6] 8.15%

O=C(O)Cn1c[n+](NC(=O)Cc2ccccc2)cn1
inactive: [1] -19.6% | [2] -25.4% | [3] -25% | [4] -41.8% | [5] -34.5% | [6] -10.8%

CCCC(=O)c1ccc(=O)n(C)c1
inactive: [1] 18.2% | [2] 9.8% | [3] -4.4% | [4] -2.1% | [5] 14.4% | [6] 17.9%

CC12CC1CCCC2OC(=O)c1cc([N+](=O)[O-])cc([N+](=O)[O-])c1 (stereo not drawn)
inactive: [1] 4.75% | [2] 2.15% | [3] -5.7% | [4] -12.7% | [5] -7.65% | [6] -0.15%

O=C(O)C(CO)Nc1ccccc1 (stereo not drawn)
inactive: [1] 18.9% | [2] 10.4% | [3] 22.1% | [4] 12.9% | [5] -0.65% | [6] 21.7%
